KB-3-1 cytotox = KB-3-1 parental cell cytotoxicity. hit rate 1.4% among 400,000. Potency, µM (series often up to 46.1 µM), most hits filed as cytotoxic. AID 1347075. KB-3-1 viability, CellTiter-Glo ATP luminescence, 72 h; also: nearly all actives have a fitted effect of over 60% in size
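Luminescent ATP read-out (CellTiter-Glo) measures survival of drug-naive KB-3-1 cells after 72 h compound exposure at 37 °C. Titration series was screened from lowest to highest concentration, with DMSO vehicle plates as background controls.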
HT1080 IDH1KD tx = toxicity to HT-1080 IDH1 knockdown cells (counter line); HT-1080 IDH1 knockdown viability, ATP luminescence, 48 h; Potency, µM (top dose mostly 46.1 µM), actives largely listed as cytotoxic; hit rate 2% among 360,000
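Using the IDH1-knockdown HT-1080 line run in the same batch and compound series as the NT line, viability after 48 h at 37 °C was determined by CellTiter-Glo luminescence and expressed as % activity.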
HT1080NT lethal = kills 2HG-producing HT-1080-NT fibrosarcoma cells; Potency, µM (series often up to 46.1 µM), usual class: cytotoxic; AID 686970; hit rate 1.6% among 360,000; HT-1080-NT fibrosarcoma viability, CellTiter-Glo ATP luminescence, 48 h;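 also: NT is the 2HG producing partner of a matched IDH1 knockdown line; nearly all actives have a fitted effect of over 55% in size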
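HT-1080-NT; 750 cells/well; 5% FBS RPMI; 48 h compound, 37 degrees C; CellTiter-Glo luminescence; curve fitting and curve-class assignment.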
SW480 rereplic = induces DNA re-replication in SW480 colon adenocarcinoma cells; hit rate 1.8% among 340,000; SW480 DNA re-replication, Hoechst DNA content imaging, 48 h; Potency, µM (highest dose often 46.1 µM), hits mostly activators; also: nearly all actives have a fitted effect of over 55% in size
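Per well, 250 cells were exposed to pinned compound for 48 hr. Nuclear DNA was visualised with Hoechst (40 min, 37 C) and total object intensity recorded by fluorescence scanning.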
KB-V1 MDR tox = KB-V1 MDR subline cytotoxicity; KB-V1 MDR cells viability, CellTiter-Glo, 72 h; hit rate 3.4% among 400,000; Potency, µM (titrated, usually from 46.1 µM), most hits filed as cytotoxic; also: nearly all actives have a fitted effect of over 60% in size
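Luminescent ATP read-out (CellTiter-Glo, 10 min) measures survival of drug-selected KB-V1 MDR cells after 72 h, 37 degrees C compound exposure. Medium: phenol-red-free DMEM, 10% FBS. Values from fitted concentration-response curves.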
MCF10A rereplic = DNA re-replication induction in MCF 10a cells | MCF 10A DNA re-replication, Hoechst nuclear intensity, 48 h | Potency, µM (doses to about 46.1 µM), usual class: activators | hit rate 2.9% among 350,000 | AID 624296; also: nearly all actives have a fitted effect of over 50% in size
Hits are given with their value; - = inactive; ? = inconclusive; . = no result shown; [ ] = dose if it differs, or a comment. An excerpt weighted towards active compounds, which were near 8% of everything screened. Calls follow the shape of the dose curve; as a rule, active = well fitted curve in the direction sought with a large enough effect; inconclusive = small, poorly fitted or top-dose-only effect, or another doubt; inactive = no such curve, though single readings can be large; an effect the other way counts as inactive or inconclusive.

SMILES	KB-3-1 cytotox	HT1080 IDH1KD tx	HT1080NT lethal	SW480 rereplic	KB-V1 MDR tox	MCF10A rereplic
Cn1cc(/C=N/NC(=O)c2ccccc2O)c2ccccc21	-	-	-	-	-	-
O=c1[nH]c(=O)n(Cc2ccccc2)c2nc(-c3ccc(Oc4ccc(F)cc4)c([N+](=O)[O-])c3)n(CCO)c12	?	?	21µM	-	?	?
Cn1c(C(=O)N2CCc3ccccc3C2)cc2oc3ccccc3c21	-	-	-	-	-	?
O=C(COC(=O)c1ccc(Cl)nc1)Nc1nnc(-c2ccccc2)o1	-	-	-	-	15µM	-
COc1cc([C@@H]2c3cc4c(cc3[C@@H](O[C@@H]3O[C@@H]5CO[C@@H](C)O[C@H]5[C@H](O)[C@H]3O)[C@H]3COC(=O)[C@H]23)OCO4)cc(OC)c1O	16µM	?	-	2.3µM	-	?
CCc1ccc(NC(=O)NCC2CCN(Cc3cccc(Cl)c3)CC2)cc1	?	-	?	?	-	-
O=C(COc1ccccc1F)Nc1ccc(Cl)c(-c2nc3ccccc3[nH]2)c1	-	.	.	.	?	.
N#C/C(=C(/O)c1cc2ccccc2o1)c1nc2ccccc2s1	21µM	-	-	?	?	8.2µM
CC(C)OCCCN(Cc1ccco1)C(=O)c1cc2c(s1)-c1ccccc1OC2	16µM	.	.	.	9.2µM	.
O=C(Nc1cccc(Cl)c1)c1c(NC(=O)C(F)(F)F)sc2c1CCCC2	?	.	.	.	12µM	.
CN(C)Cc1csc(NC(=O)Nc2ccccc2Cc2ccccc2)n1	-	?	15µM	.	-	.
COc1cccc(N/C(SCc2cccc([N+](=O)[O-])c2)=C(/C#N)C(=O)NCc2cccs2)c1	-	-	-	-	-	-
COc1ccc(-c2cc(C(F)(F)F)c(C#N)c(=O)[nH]2)cc1	-	-	-	-	-	18µM
COc1ccc(/C=N/NC(=O)c2cccc([N+](=O)[O-])c2)cc1OS(=O)(=O)c1ccccc1	-	-	-	-	-	-
CCOC(=O)C1=C(O)/C(=C/c2cc(OC)c(O)c(OC)c2)SC1=Nc1ccc(OC)cc1	-	-	-	?	-	16µM
CCCc1cc(=O)oc2cc(C)cc(O)c12	15µM	-	-	-	13µM	?
CCOC(=O)c1ccccc1O	.	.	.	-	.	-
O=C(NCCc1ccccc1)c1ccccc1Cl	-	-	-	-	-	-
CCN(c1ccccc1)c1ncnc2c1cnn2-c1ccc(OC)cc1	-	.	.	.	-	.
Cc1ccc(CNC(=O)c2cc(=O)c3cc(C)c(C)cc3o2)cc1	-	.	.	.	-	.
CC1=C(C(=O)Nc2ccccn2)C(c2cccnc2)n2nnnc2N1 (stereo not drawn)	-	-	-	?	-	8.2µM
CC(C)(C)c1ccc(OCC(=O)Nc2ccc(-c3nc4cccnc4o3)cc2)cc1	-	-	-	-	-	16µM
CCCCn1c(CCC(=O)O)nc2c1c(=O)[nH]c(=O)n2CCC	-	-	-	-	-	-
COc1ccccc1N1CCN(c2ncnc3c2nnn3C)CC1	-	.	.	.	-	.
COc1ccc(NC(=O)CCCC2CCCCC2)cc1S(=O)(=O)N1CCCCC1	?	-	-	?	9.2µM	?
O=C(c1cccnc1)N1CCN(S(=O)(=O)c2ccc3ccccc3c2)CC1	16µM	-	-	-	18µM	-
COC(=O)Nc1ccc(S(=O)(=O)N2CCCc3ccccc32)cc1	1.5µM	1.4µM	8.9µM	1.6µM	1.2µM	8.2µM
Cc1nc2nc(C)c(NS(=O)(=O)c3ccc(F)cc3)c(=O)n2[nH]1	-	.	.	.	-	.

High-throughput results: PubChem, National Center for Advancing Translational Sciences (NCATS)
